High-throughput results as filed in PubChem.
PDI inh: PDI (human) enzyme inhibition; actives 0.052% (n = 350,000); P07237; inhibition, % at 10 µM; AID 588391; PDI insulin aggregation turbidity, A650, 90 min;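 active = mean inhibition across replicates of 30% or more, whatever share of single replicates reach that level; inconclusive = mean inhibition below 30% while every single replicate reaches 30%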
ERp5 inh: inhibitors of human ERp5 | AID 651711 | Q15084 | ERp5 insulin aggregation, absorbance 650 nm, 90 min | inhibition, % at 9.99 µM | actives 0.05% (n = 350,000);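 active = mean replicate inhibition above about 25%, with every replicate also reaching it, limit read from the data, passing the limit was not always enough; inconclusive = only one of those two criteria met; inactive = neither criterion met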
Rtt109 Vps75: inhibitors of Candida albicans Rtt109/Vps75 histone acetyltransferase. purified Rtt109/Vps75, ThioGlo CoA-SH fluorescence, 4 h. inhibition, % at 34.9 µM. actives 0.16% (n = 330,000). AID 540336;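 active = inhibition of at least 50% in every replicate; inconclusive = best replicate reaches 50% inhibition but some replicates fall short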
SIRT5 inh: sirtuin-5 (human) deacylase inhibition | Purified SirT5, succinyl-peptide AMC, trypsin-coupled fluorescence | Q9NXA8 | inhibition, % at 15 µM | actives 1.1% (n = 330,000) | AID 652115; in the data active = inhibition above about 15%; inconclusive = no clear call, values can overlap the other calls
Target sequence (Q9NXA8 whole entry, looked up): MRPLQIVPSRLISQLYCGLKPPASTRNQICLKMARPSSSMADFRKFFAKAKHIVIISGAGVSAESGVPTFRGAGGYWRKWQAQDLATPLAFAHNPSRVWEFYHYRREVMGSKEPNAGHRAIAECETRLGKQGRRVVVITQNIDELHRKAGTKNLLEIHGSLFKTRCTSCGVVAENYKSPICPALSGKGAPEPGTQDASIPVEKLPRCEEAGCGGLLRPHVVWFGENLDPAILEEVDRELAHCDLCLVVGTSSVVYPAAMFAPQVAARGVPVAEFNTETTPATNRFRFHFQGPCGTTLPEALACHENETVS
DENV2 CPE rescue: inhibitors of DENV2 cytopathic effect | AID 651640 | CPE inhibition, % at 9.99 µM | DENV2-infected cells, cytopathic effect rescue, plate reader | actives 1.7% (n = 350,000); in the data active = CPE inhibition above about 20%, passing the limit was not always enough; inconclusive = no clear call, values can overlap the other calls; tested in BHK-21 cells
Hits are given with their value; 0 = inactive; ? = inconclusive; - = no result given. Shown are actives, neighbours in structure and some others; about 2.3% of the full set was active somewhere.

SMILES | PDI inh | ERp5 inh | Rtt109 Vps75 | SIRT5 inh | DENV2 CPE rescue
CN(CC(=O)Nc1ccccc1C(=O)NC1CC1)Cc1ccccc1F | 0 | 0 | 0 | 0 | 78.2
O=C(C[C@H]1CC[C@@H](NC(=O)Nc2ccccc2F)[C@@H](CO)O1)NCc1ccc(-c2ccccc2)cc1 | - | 0 | - | 0 | 30.2
C[C@@H]1CN([C@H](C)CO)C(=O)c2c(c3ccccc3n2C)-c2ccccc2CO[C@@H]1CN(C)C(=O)C1CC1 | - | 0 | - | 0 | 0
O=C(O)c1ccccc1NS(=O)(=O)c1cccc(-n2sc3ccccc3c2=O)c1 | 0 | 0 | 152.7 | 0 | 0
C[C@H]1CN([C@@H](C)CO)C(=O)Cc2cc(NC(=O)Nc3cccc4ccccc34)ccc2O[C@H]1CN(C)C(=O)Nc1ccc2c(c1)OCO2 | - | 0 | - | 0 | 0
O=C(Cc1ccccc1)N1CC[C@H]2[C@H](CO)Nc3ccc(Br)cc3[C@H]21 | - | 0 | - | 0 | 0
COc1ccc(CN2C[C@@H](O)COC[C@@H]3O[C@H](CC(=O)N4CCc5ccccc5C4)CC[C@H]32)cc1 | - | 0 | - | 17 | 0
Cc1noc(C)c1NC(=O)Nc1cccc2c1O[C@H](CN(C)Cc1ccc(C(=O)Nc3ccccc3N)cc1)[C@@H](C)CN([C@@H](C)CO)C2=O | - | 0 | - | 22 | 0
C[C@H]1CCCCO[C@H](CN(C)S(=O)(=O)c2ccc(Cl)cc2)[C@@H](C)CN([C@@H](C)CO)C(=O)c2cc(NC(=O)Cc3ccccc3)ccc2O1 | - | 0 | - | 0 | 109
CO[C@@H]1CC[C@H]2CCOc3c(C#N)cccc3C(=O)N(C)C[C@@H](OC)[C@@H](C)C(=O)N(C)C[C@H]1O2 | - | 0 | - | 0 | 0
CCCNC(=O)N1[C@@H]2CNC[C@H]1C2c1ccc(-c2ccc(C)cc2)cc1 (stereo not given in full) | - | - | - | - | 38
O=C(Nc1ccccc1F)N[C@H]1CC[C@H](CCNC(=O)C2CCOCC2)O[C@H]1CO | - | 0 | - | 0 | 0
O=C(Cc1cccnc1)N1CC2(C1)[C@H](c1ccccc1)[C@@H](CO)N2C(=O)C1CCCC1 | - | 0 | - | 0 | 0
O=C(O)c1cc(N2C(=O)C3CCCCC3C2=O)ccc1NCc1cccnc1 (stereo not given) | 0 | 0 | 0 | 21 | 0
COCCNC(=O)C[C@@H]1CC[C@H]2[C@@H](COC[C@H](O)CN2C(=O)c2cc(Cl)cc(Cl)c2)O1 | - | 0 | - | 0 | 0
Cc1ccc(S(=O)(=O)N[C@H]2CC[C@@H](CC(=O)NCc3ccncn3)O[C@H]2CO)cc1 | - | 0 | - | 0 | 0
COCC(=O)N1CC2(C1)[C@@H](c1ccccc1)[C@@H](CO)N2C(=O)c1ccncc1 | - | 0 | - | 0 | 30
Cc1ccccc1S(=O)(=O)N1CC[C@@H]2[C@H]1c1cc(-c3cccc(F)c3)ccc1N(C)[C@H]2CO | - | - | - | - | 22
COc1ccc(NC(=O)Nc2ccc3c(c2)CC(=O)N([C@H](C)CO)C[C@H](C)[C@@H](CN(C)C)O3)cc1 | - | 0 | - | 0 | 0
CN(C)C(=O)[C@@H]1[C@@H](CO)[C@@H]2Cn3c(ccc(-c4ccccc4)c3=O)[C@@H]2N1Cc1ccccc1 | - | 0 | - | 23 | 0
Cn1c(=O)c2nc(-c3ccccc3)c(-c3ccccc3)nc2n(C)c1=O | 0 | 0 | 0 | 0 | 0
NC(=O)c1ccccc1NC(=O)COC(=O)C1(c2ccccc2)CC1 | 0 | 0 | 0 | 0 | 32
CC(C)c1cc(-c2cc(C(=O)NCc3ccccc3)on2)nc(NC2CCCC2)n1 | 0 | 0 | 0 | 0 | 22
COc1ccc(S(=O)(=O)N(C)C[C@H]2OCCCC[C@H](C)Oc3ccc(NS(=O)(=O)c4ccc(Cl)cc4)cc3C(=O)N([C@H](C)CO)C[C@@H]2C)cc1 | - | 0 | - | 0 | 0
O=C(C[C@@H]1CC[C@H](NS(=O)(=O)c2ccc(F)cc2)[C@@H](CO)O1)NCc1ccncn1 | - | 0 | - | 0 | 0
